# In PubChem BioAssay (NCATS):
# Inconclusive results are not listed. Where a call stands in place of a potency, no number is given. Calls of active or inactive are those of the source. Unless noted, calls follow the shape of the full dose curve.
# Key:
# [1] = Primary qHTS for inhibitors of SARS-S pseudo-typed particle cell entry (AID 1479145); also: nearly all actives have a fitted effect of over 45% in size; also: potency is read from the fitted curve at half-maximal effect
# [2] = Primary qHTS for Huh7 cytotoxicity: counterscreen for inhibitors of MERS-S pseudotyped particle cell entry (AID 1479147); also: potency is read from the fitted curve at half-maximal effect
# [3] = Primary qHTS for inhibitors of MERS-S pseudo-typed particle cell entry (AID 1479149); also: nearly all actives have a fitted effect of over 60% in size; also: potency is read from the fitted curve at half-maximal effect
# [4] = Primary qHTS for Vero E6 cytotoxicity: counterscreen for inhibitors of SARS-S pseudo-typed particle cell entry (AID 1479150)
# [5] = Cytotoxicity counterscreen for inhibitors of SARS-CoV-2 cell entry (AID 1645845); also: nearly all actives have a fitted effect of over 50% in size
# Summary of the method: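 HEK293-ACE2 cells (Expi293F stably expressing human ACE2) seeded overnight, then compound for 1 h plus 48 h at 37C. Viability as ATP content by luminescence; normalized to wells with cells and media-only wells.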
# [6] = Confirmatory qHTS to identify inhibitors of SARS-CoV-2 cell entry (AID 1645844); also: potency is read from the fitted curve at half-maximal effect; nearly all actives have a fitted effect of over 45% in size
# Summary of the method: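 HEK293-ACE2 cells were pretreated 1 h with compound, then infected with MLV-based pseudoparticles bearing C-terminally truncated Wuhan-Hu-1 spike for 48 h at 37C; luciferase luminescence normalized to spike PP and bald PP wells.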
# [7] = target: Calcium and integrin-binding protein 1 (Homo sapiens) (UniProt Q99828); assay: Validation qHTS for Identification of Calcium Integrin Binding protein 1 (CIB1) Competitor (AID 1508618; active = well fitted curve in the direction sought with a large enough effect; an effect the other way counts as inactive or inconclusive)
# Summary of the method: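 CIB1-GST (1 uM final) incubated 15 min at room temperature with compounds (up to 114 uM), then FITC-labelled alphaIIb peptide (100 nM) added. FP read (Ex 480/Em 540) after 15 min, pH 7.4 buffer containing 5 mM CaCl2.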
# [8] = target: Calcium and integrin-binding protein 1 (Homo sapiens) (UniProt Q99828); assay: Primary qHTS for Identification of Calcium Integrin Binding Protein 1 (CIB1) Competitor (AID 1508620; active = well fitted curve in the direction sought with a large enough effect; an effect the other way counts as inactive or inconclusive;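 also: GST tagged CIB1 binding a fluorescein labelled alphaIIb integrin peptide tracer; top concentration of the series differs between compounds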)
# Summary of the method: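 Fluorescence polarization competition: GST-tagged CIB1 (1 uM final) preincubated with compound 15 min at room temperature, then FITC-labelled alphaIIb peptide (100 nM final) added. After 15 min at room temperature, polarization read at Ex 480/Em 540.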
# [9] = Primary qHTS for small molecule stabilizers of the endoplasmic reticulum resident proteome: Secreted ER Calcium Modulated Protein (SERCaMP) assay (AID 1508630; active = well fitted curve in the direction sought with a large enough effect; an effect the other way counts as inactive or inconclusive)
# Summary of the method: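 GLuc-SERCaMP-expressing SH-SY5Y cells, pretreated 16 h with compound, are challenged with thapsigargin to empty ER calcium stores; after 4 h, coelenterazine is added directly to the medium and luminescence is imaged.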
# [10] = target: Cytochrome P450 2D6 (Homo sapiens) (UniProt P10635); assay: Cytochrome P450 family 2 subfamily D member 6 (CYP2D6) small molecule antagonists: luciferase biochemical (cell-free) qHTS assay (AID 1645840; active = well fitted curve in the direction sought with a large enough effect in the repeat runs; an effect the other way counts as inactive or inconclusive; also: nearly all actives have a fitted effect of over 55% in size; also: potency is read from the fitted curve at half-maximal effect)
# Summary of the method: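 P450-Glo luminescent screen: recombinant CYP2D6 enzyme–proluciferin substrate mix preincubated with compound 10 min at room temperature, then NADPH regeneration added for 1 h at room temperature. Detection reagent added for 20 min; luciferin light read as relative luminescence units.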
# [11] = target: Cytochrome P450 2C9 (Homo sapiens) (UniProt P11712); assay: Cytochrome P450 family 2 subfamily C member 9 (CYP2C9) small molecule antagonists: luciferase biochemical (cell-free) qHTS assay (AID 1645842; active = well fitted curve in the direction sought with a large enough effect in the repeat runs; an effect the other way counts as inactive or inconclusive; also: series mostly up to about 57 µM; nearly all actives have a fitted effect of over 55% in size)
# Summary of the method: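 Luminescence, after 20 min with luciferin detection reagent, reflected CYP2C9 turnover during a 1 h NADPH-driven reaction at 37C. Enzyme-substrate mix contained 0.4% bovine serum albumin and was preincubated with compound 10 min at room temperature.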
# [12] = Primary qHTS for inhibitors of La Crosse Virus (LACV) - induced cell death in SH-SY5Y cells (AID 1508616; active = well fitted curve in the direction sought with a large enough effect; an effect the other way counts as inactive or inconclusive;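 also: top concentration of the series differs between compounds; higher means more rescue of cells from virus-induced death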)
# Summary of the method: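 SH-SY5Y cells (6000/well) plated 24 h, then given compounds by pin transfer and LACV at 0.01 MOI for 6 days at 37C. Viability measured by ATPLite luminescence, normalized to infected DMSO and uninfected DMSO.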
# [13] = Confirmatory qHTS for VERO E6 Cytotoxicity Assay: Counterscreen for SARS-CoV-2 CPE Assay (AID 1508605); also: series mostly up to about 20 µM; nearly all actives have a fitted effect of over 60% in size
# [14] = Confirmatory qHTS for activators (rescue) of SARS-CoV-2 Cytopathic Effect (CPE) (AID 1508606); also: potency is read from the fitted curve at half-maximal effect; nearly all actives have a fitted effect of over 70% in size
# Calcium and integrin-binding protein 1 (Homo sapiens), sequence (Q99828 whole entry, looked up): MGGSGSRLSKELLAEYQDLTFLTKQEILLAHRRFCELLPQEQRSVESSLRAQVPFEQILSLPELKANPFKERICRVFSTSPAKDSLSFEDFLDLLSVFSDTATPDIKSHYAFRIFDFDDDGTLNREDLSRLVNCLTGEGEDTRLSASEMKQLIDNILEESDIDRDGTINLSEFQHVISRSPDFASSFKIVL
# Cytochrome P450 2C9 (Homo sapiens), sequence (P11712 whole entry, looked up): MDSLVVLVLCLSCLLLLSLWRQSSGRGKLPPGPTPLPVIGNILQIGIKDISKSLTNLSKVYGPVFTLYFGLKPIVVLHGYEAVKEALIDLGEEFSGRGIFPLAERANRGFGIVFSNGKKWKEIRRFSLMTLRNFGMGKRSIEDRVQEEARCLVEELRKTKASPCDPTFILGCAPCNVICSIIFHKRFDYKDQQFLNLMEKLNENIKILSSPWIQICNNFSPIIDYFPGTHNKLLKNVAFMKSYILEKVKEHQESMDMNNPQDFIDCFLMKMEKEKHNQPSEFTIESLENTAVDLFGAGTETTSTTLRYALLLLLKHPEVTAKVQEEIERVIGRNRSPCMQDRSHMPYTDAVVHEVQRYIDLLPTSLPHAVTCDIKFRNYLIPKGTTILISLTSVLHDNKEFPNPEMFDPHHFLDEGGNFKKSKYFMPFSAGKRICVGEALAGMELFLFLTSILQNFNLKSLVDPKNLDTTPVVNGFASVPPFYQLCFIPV
# Cytochrome P450 2D6 (Homo sapiens), sequence (P10635 whole entry, looked up): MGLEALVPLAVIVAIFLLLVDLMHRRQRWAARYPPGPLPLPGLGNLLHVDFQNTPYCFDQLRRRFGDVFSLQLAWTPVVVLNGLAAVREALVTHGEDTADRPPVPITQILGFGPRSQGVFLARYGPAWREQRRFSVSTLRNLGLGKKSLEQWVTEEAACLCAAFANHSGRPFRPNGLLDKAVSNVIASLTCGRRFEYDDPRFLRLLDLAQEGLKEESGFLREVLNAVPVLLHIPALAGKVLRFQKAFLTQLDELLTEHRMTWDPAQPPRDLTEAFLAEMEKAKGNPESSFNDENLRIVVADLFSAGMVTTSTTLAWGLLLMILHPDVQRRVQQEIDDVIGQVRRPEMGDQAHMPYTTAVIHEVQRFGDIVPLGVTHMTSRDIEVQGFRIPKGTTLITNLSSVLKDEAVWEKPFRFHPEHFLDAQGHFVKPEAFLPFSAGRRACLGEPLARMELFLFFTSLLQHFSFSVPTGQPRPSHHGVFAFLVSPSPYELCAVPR
compound,measurement,setting,value
CN(C)/N=N/c1nc[nH]c1C(N)=O,Potency,[1],inactive
same,Potency,[2],inactive
same,Potency,[3],inactive
same,Potency,[4],inactive
same,Potency,[5],inactive
CN(N=O)C(=O)N[C@@H]1[C@@H](O)[C@H](O)[C@@H](CO)O[C@@H]1O,Potency,[1],inactive
same,Potency,[2],inactive
same,Potency,[3],inactive
same,Potency,[4],inactive
same,Potency,[5],inactive
O=C1NC(=O)C(c2ccccc2)(c2ccccc2)N1,Potency,[1],inactive
same,Potency,[2],inactive
same,Potency,[3],inactive
same,Potency,[4],inactive
same,Potency,[5],inactive
O=NN(CCCl)C(=O)NCCCl,Potency,[1],inactive
same,Potency,[2],inactive
same,Potency,[3],inactive
same,Potency,[4],inactive
same,Potency,[5],inactive
O=C(O)COCCN1CCN(C(c2ccccc2)c2ccc(Cl)cc2)CC1 (stereo not given),Potency,[1],inactive
same,Potency,[2],inactive
same,Potency,[3],inactive
same,Potency,[4],inactive
same,Potency,[5],inactive
Nc1nnc(-c2cccc(Cl)c2Cl)c(N)n1,Potency,[1],inactive
same,Potency,[2],inactive
same,Potency,[3],inactive
same,Potency,[4],inactive
same,Potency,[5],inactive
NC(=O)OCC(COC(N)=O)c1ccccc1,Potency,[1],inactive
same,Potency,[2],inactive
same,Potency,[3],inactive
same,Potency,[4],inactive
same,Potency,[5],inactive
NS(=O)(=O)c1cc2c(cc1Cl)NC=NS2(=O)=O,Potency,[1],inactive
same,Potency,[2],inactive
same,Potency,[3],inactive
same,Potency,[4],inactive
same,Potency,[5],inactive
CCC[C@H](N[C@@H](C)C(=O)N1[C@H](C(=O)O)C[C@@H]2CCCC[C@@H]21)C(=O)OCC,Potency,[1],inactive
same,Potency,[2],inactive
same,Potency,[4],inactive
same,Potency,[5],inactive
CN1C(=O)CC(C)(c2ccccc2)C1=O (stereo not given),Potency,[1],inactive
same,Potency,[2],inactive
same,Potency,[4],inactive
same,Potency,[5],inactive
Cn1c(=O)c2c(ncn2CC(O)CO)n(C)c1=O (stereo not given),Potency,[1],inactive
same,Potency,[2],inactive
same,Potency,[4],inactive
same,Potency,[5],inactive
CC1(C)NC(=O)N(c2ccc([N+](=O)[O-])c(C(F)(F)F)c2)C1=O,Potency,[1],35.5 µM (active)
same,Potency,[2],inactive
same,Potency,[5],inactive
O=C1C(=O)c2ccccc2C(O)=C1C1CCC(c2ccc(Cl)cc2)CC1 (stereo not given),Potency,[1],0.891 µM (active)
same,Potency,[2],inactive
same,Potency,[3],22.4 µM (active)
same,Potency,[6],12.1 µM (active)
CC(=O)[C@]1(O)Cc2c(O)c3c(c(O)c2[C@@H](O[C@H]2C[C@H](N)[C@H](O)[C@H](C)O2)C1)C(=O)c1ccccc1C3=O,Potency,[1],8.91 µM (active)
same,Potency,[2],7.08 µM (active)
same,Potency,[6],0.0764 µM (active)
same,Potency,[5],inactive
CC(C)C[C@H](NC(=O)[C@H](CCc1ccccc1)NC(=O)CN1CCOCC1)C(=O)N[C@@H](Cc1ccccc1)C(=O)N[C@@H](CC(C)C)C(=O)[C@@]1(C)CO1,Potency,[1],1 µM (active)
same,Potency,[3],inactive
CN(C)CCOC(c1ccc(Cl)cc1)c1ccccn1 (stereo not given),Potency,[1],inactive
same,Potency,[2],inactive
same,Potency,[3],inactive
same,Potency,[5],inactive
C[C@@H]1O[C@@H](O[C@H]2C[C@@H](O)[C@]3(CO)[C@H]4[C@H](O)C[C@]5(C)[C@@H](C6=CC(=O)OC6)CC[C@]5(O)[C@@H]4CC[C@]3(O)C2)[C@H](O)[C@H](O)[C@H]1O,Potency,[1],inactive
same,Potency,[2],1.26 µM (active)
same,Potency,[3],inactive
same,Potency,[7],inactive
same,Potency,[8],inactive
same,outcome,[9],inactive
same,Potency,[10],inactive
same,Potency,[11],inactive
O=c1c(O)c(-c2ccc(O)c(O)c2)oc2cc(O)cc(O)c12,Potency,[1],inactive
same,Potency,[2],inactive
same,Potency,[4],inactive
same,Potency,[5],inactive
CCOC(=O)N1CCC(=C2c3ccc(Cl)cc3CCc3cccnc32)CC1,Potency,[1],inactive
same,Potency,[2],inactive
same,Potency,[4],inactive
CC(CCc1ccccc1)NC(C)C(O)c1ccc(O)cc1 (stereo not given),Potency,[1],inactive
same,Potency,[3],inactive
same,Potency,[4],inactive
same,Potency,[12],inactive
same,Potency,[7],inactive
same,Potency,[8],inactive
same,Potency,[10],0.195 µM (active)
same,Potency,[11],inactive
same,Potency,[5],inactive
Cn1cnc([N+](=O)[O-])c1Sc1ncnc2nc[nH]c12,Potency,[1],inactive
same,Potency,[2],inactive
same,Potency,[4],inactive
CC(C)C[C@H](NC(=O)[C@H](Cc1ccccc1)NC(=O)c1cnccn1)B(O)O,Potency,[1],inactive
same,Potency,[3],inactive
O=c1[nH]c2ccccc2n1C1CCN(CCCC(c2ccc(F)cc2)c2ccc(F)cc2)CC1,Potency,[1],11.2 µM (active)
same,Potency,[2],inactive
same,Potency,[4],inactive
same,Potency,[12],inactive
same,Potency,[7],inactive
same,Potency,[8],inactive
same,outcome,[9],inactive
COc1ccccc1Oc1c(NS(=O)(=O)c2ccc(C(C)(C)C)cc2)nc(-c2ncccn2)nc1OCCO,Potency,[1],inactive
same,Potency,[2],inactive
same,Potency,[4],inactive
same,Potency,[5],inactive
CCCCNc1ccc(C(=O)OCCOCCOCCOCCOCCOCCOCCOCCOCCOC)cc1,Potency,[1],inactive
same,Potency,[2],inactive
same,Potency,[4],inactive
same,Potency,[6],15.2 µM (active)
O=C1c2cccc3c2[C@H](CCC3)CN1[C@@H]1CN2CCC1CC2,Potency,[1],inactive
same,Potency,[2],inactive
same,Potency,[4],inactive
same,Potency,[5],inactive
Cc1oncc1C(=O)Nc1ccc(C(F)(F)F)cc1,Potency,[1],inactive
same,Potency,[3],inactive
CCN(CC)CCCC(C)Nc1ccnc2cc(Cl)ccc12 (stereo not given),Potency,[1],inactive
same,Potency,[2],inactive
same,Potency,[4],inactive
same,Potency,[5],inactive
CC(C)Nc1cccnc1N1CCN(C(=O)c2cc3cc(NS(C)(=O)=O)ccc3[nH]2)CC1,Potency,[1],inactive
same,Potency,[2],inactive
same,Potency,[3],inactive
same,Potency,[5],inactive
NC(=O)N/N=C/c1ccc([N+](=O)[O-])o1,Potency,[1],inactive
same,Potency,[3],inactive
same,Potency,[4],inactive
CCCN1C[C@H](CSC)C[C@@H]2c3cccc4[nH]cc(c34)C[C@H]21,Potency,[1],inactive
same,Potency,[2],inactive
same,Potency,[4],inactive
same,Potency,[5],inactive
CC[C@@]1(O)C(=O)OCc2c1cc1n(c2=O)Cc2cc3c(CN(C)C)c(O)ccc3nc2-1,Potency,[1],3.16 µM (active)
same,Potency,[2],inactive
same,Potency,[4],inactive
same,Potency,[5],inactive
Cc1nc(Nc2ncc(C(=O)Nc3c(C)cccc3Cl)s2)cc(N2CCN(CCO)CC2)n1,Potency,[1],inactive
same,Potency,[2],inactive
same,Potency,[5],inactive
Cc1nc(-c2ccc(OCC(C)C)c(C#N)c2)sc1C(=O)O,Potency,[1],inactive
same,Potency,[2],inactive
same,Potency,[3],inactive
same,Potency,[5],inactive
CCCC(CCC)C(=O)O,Potency,[1],inactive
same,Potency,[2],inactive
same,Potency,[4],inactive
same,Potency,[5],inactive
COC(=O)[C@H]1[C@H]2C[C@@H]3c4[nH]c5cc(OC)ccc5c4CCN3C[C@H]2C[C@@H](OC(=O)c2cc(OC)c(OC)c(OC)c2)[C@@H]1OC,Potency,[1],inactive
same,Potency,[2],inactive
same,Potency,[4],inactive
same,Potency,[13],inactive
same,Potency,[14],10 µM (active)
same,Potency,[5],inactive
